Screening data as filed in PubChem.
Rows were chosen to be rich in hits. Some 3.7% of all compounds tested hit in one or more screens of this group.
ClpP mod – qHTS Assay for Activators of ClpP; purified B. subtilis ClpP, FRET peptide cleavage, 20 min; Potency, µM (top dose mostly 57.5 µM), without a hit: at the top dose activity change, negative = active; actives 1.9% (n = 340,000); AID 651965, 2013; active = well fitted falling curve with a large enough effect; inconclusive = small, poorly fitted or top-dose-only effect; inactive = no such curve, though single readings can be large or run the other way; note: potency is the fitted concentration of half-maximal effect; the source files actives as falling curves though it sought activators and does not explain the sign; nearly all actives have a fitted effect of over 65% in size
Target sequence (P80244 whole entry, looked up): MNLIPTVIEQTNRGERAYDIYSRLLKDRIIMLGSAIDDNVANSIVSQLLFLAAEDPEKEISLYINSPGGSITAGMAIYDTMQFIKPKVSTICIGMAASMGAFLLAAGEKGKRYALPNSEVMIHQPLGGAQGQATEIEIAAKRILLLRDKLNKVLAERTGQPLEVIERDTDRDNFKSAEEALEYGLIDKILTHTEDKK
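Buffer: 100 mM Tris/HCl pH8, 100 mM KCl, 0.05% low protease BSA, 2.5% glycerol, 0.01% Tween-20. ClpP 10 microg/mL final; 20 min RT; delta FRET normalized to ADEP and DMSO controls.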
A549 viability – Nrf2 qHTS screen for inhibitors: counterscreen for cytotoxicity | A549 ARE-Fluc cells, CellTiter-Fluor viability, 18-24 h | Potency, µM (highest dose often 46 µM), for inactives: at the highest dose activity change, negative = cytotoxicity, most hits filed as inhibitors | actives 0.16% (n = 390,000) | AID 504648, 2011; note: potency is the fitted concentration of half-maximal effect; % is set by controls: 0 for no effect and ±100 for the full control effect
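Cytotoxicity counterscreen: CellTiter-Fluor fluorescence was measured in A549 ARE_Fluc cells after 18-24 h of compound exposure in a concentration series. The subsequent BugLite luminescent read reports ARE-luciferase activity.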
p53 reactivator – qHTS assay for re-activators of p53 using a Luc reporter | H1299 p53-A138V BP100-luciferase reporter, luminescence, 24 h | Potency, µM (top dose mostly 92.2 µM), for inactives: at the top dose activity change, positive = activation, usual class: activators | actives 0.063% (n = 320,000) | AID 504706, 2011; note: potency is the fitted concentration of half-maximal effect; % of control where 0% means no effect; nearly all actives have a fitted effect of over 45% in size
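H1299 (p53-null), stable ts p53-A138V + BP100-Luc; 1000 cells/well, Opti-MEM/10% FBS; cpd 4 pt, 1:5; 24 h, 37 deg C, 5% CO2; detection reagent 10 min RT; luminescence.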
Nrf2 ARE act – qHTS of Nrf2 Activators | AREc32 ARE-luciferase reporter (MCF7-derived line), luminescence, 24 h | Potency, µM (doses to about 46.1 µM), inactives show at the highest dose activation, usual class: activators | actives 0.31% (n = 410,000) | AID 624171, 2012; note: potency is the fitted concentration of half-maximal effect; % of control where 0% means no effect; nearly all actives have a fitted effect of over 65% in size
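Cells of the AREc32 ARE-luciferase line are plated in OPTI-MEM containing 5% FBS and left overnight at 37 deg C. Compounds are pinned in, incubation continues 24 hr, and firefly luciferase signal is then measured.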
Nrf2 inh – Nrf2 qHTS screen for inhibitors. A549 ARE-Fluc reporter, luciferase luminescence, 18-24 h. Potency, µM (series often up to 46 µM), without a hit: top-dose activity change, negative = inhibition, hits mostly inhibitors. actives 2.1% (n = 360,000). AID 504444, 2011; note: potency is the fitted concentration of half-maximal effect; % is set by controls: 0 for no effect and ±100 for the full control effect; nearly all actives have a fitted effect of over 60% in size
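In this cell-based qHTS, ARE-driven firefly luciferase in A549 cells reports Nrf2 activity; the luminescent signal after BugLite lysis is the measured value, with a prior CellTiter-Fluor read for cell health.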
miR-21 reporter – qHTS Assay for Modulators of miRNAs and/orActivators of miR-21; 340,000 tested, under 10 active; Potency, µM (highest dose often 38.3 µM), inactives show at the highest dose activity change, positive = activation, hits mostly activators; HeLa miR-21 FLuc reporter, luciferase, 48 h; AID 2288, 2010;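 note: % of control where 0% means no effect; miR-21 action dims this reporter so a rising signal means less miR-21 action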
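HeLa cells endogenously expressing miR-21, stably carrying CMV-driven firefly luciferase with a downstream miR-21 binding site, 2000 cells/well. Titrations up to approximately 40 uM, 48 hours; luciferase luminescence read.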
* marks the source's active call; other numbers are inactive results; ? = inconclusive; nt = no result given; [ ] = another dose, or the depositor's remark. Unless noted, calls come from the whole dose curve; as a rule, active = well fitted curve in the direction sought with a large enough effect; inconclusive = small, poorly fitted or top-dose-only effect, or another doubt; inactive = no such curve, though single readings can be large; an effect the other way counts as inactive or inconclusive.

SMILES	ClpP mod	A549 viability	p53 reactivator	Nrf2 ARE act	Nrf2 inh	miR-21 reporter
COc1ccc(C(C)(C)C)cc1NC(=O)Nc1ccc2c(c1)OCO2	-10.1%	?	?	-0.9%	23.1µM*	7.2%
O=C(NC(NC(=S)Nc1cccc(Cl)c1)C(Cl)(Cl)Cl)OCc1ccccc1 (stereo not given)	-0.2%	?	-16.7%	3.5%	16.4µM*	?
COc1ccc(C(=O)N2CCN(c3ccc(N4CCOCC4)nn3)CC2)cc1OC	25.1µM*	0.2%	-3.3%	-0.3%	10.2%	nt
Cc1c(Br)cccc1NC(=O)c1sccc1-n1cccc1	8.91µM*	9.0%	-2.2%	13.1%	-1.3%	-10.9%
COC(=O)C(NC(=O)c1ccccc1Cl)(Nc1ncc(S(=O)(=O)c2ccc([N+](=O)[O-])cc2)s1)C(F)(F)F (stereo not given)	-1.9%	-25.8%	12.9%	21.6%	20.6µM*	15.9%
CC1=C(C#N)C(c2cccnc2)C2=C(CCCC2=O)N1 (stereo not given)	8.91µM*	0.1%	-3.4%	0.4%	10.9%	-4.9%
CN(C(=O)c1sc2nc(N3CCOCC3)c3c(c2c1N)CCCC3)c1ccccc1	nt	0.6%	1.1%	0.8%	16.4µM*	16.6%
COc1ccc(CCNC(=O)CC(=O)N/N=C/c2ccc(C(=O)O)cc2)cc1OC	14.1µM*	-1.2%	nt	-0.1%	7.4%	-1.9%
C=CCC[C@@H](Cc1ccc(F)cc1)C(=O)OC[C@@H](NC(=O)[C@@H](CC=C)CC(=O)N(CCO)Cc1ccccc1)c1ccccc1	2.0%	?	2.7%	-3.5%	23.1µM*	nt
CCc1nc2c(OCc3ccc(C(F)(F)F)cc3)cccn2c1N(C)C(=O)c1ccc(C)cc1	1.3%	nt	nt	1.7%[9.22 µM]	nt	nt
CC(C)(C)OC(=O)N1CCC(c2c(C(=O)NCCN3CCOCC3)cnn2-c2ccccc2)CC1	1.7%	-3.9%	nt	0.1%	?	-0.6%
O=[N+]([O-])c1ccc(NC(=S)N2CCCC2)cc1	0.5%	1.5%	-37.5%	0.1%	-10.2%	-10.6%
O=c1c(Sc2ccccc2)c(C(F)(F)F)[nH]n1-c1ccccc1	1.6%	?	-3.1%	-0.3%	20.6µM*	15.6%
COc1ccc(-c2cn3nc(N4CCCC(C(=O)Nc5ccccc5F)C4)sc3n2)cc1 (stereo not given)	0.5%	-13.0%	nt	0.8%	?	27.5%
Oc1ccccc1C(=S)N1CCN(C(=S)c2ccccc2O)CC1	-2.3%	5.0%	-4.8%	-0.8%	-10.7%	-1.2%
COc1ccc2ccccc2c1C1NC(=O)c2ccccc2N1 (stereo not given)	14.1µM*	?	nt	0.3%	3.9%	nt
O=C(Nc1nc(-c2ccccn2)cs1)c1cc(S(=O)(=O)N2CCOCC2)ccc1F	-6.4%	0.4%	?	2.6%	5.4%	nt
COc1cccc(N2C(=O)c3ccccc3C2=O)n1	nt	5.9%	nt	nt	4.0%	nt
O=C(COc1ccc2oc(-c3ccccc3)cc(=O)c2c1)NCc1ccco1	35.5µM*	-1.7%	11.2%	?	nt	-35.8%
Cc1cc(C)c(C)c(S(=O)(=O)N2CCN(S(=O)(=O)c3ccc4c(c3)OCCO4)CC2)c1C	nt	0.4%	nt	nt	-12.4%	nt
Cc1cccc(N2CCN(C(=O)c3cnn(-c4ccccc4Cl)c3C3CCN(C(=O)OC(C)(C)C)CC3)CC2C)c1 (stereo not given)	-2.3%	-4.0%	nt	0.4%	-10.1%	-1.2%
CC(C)Oc1ccc(CNC(=O)CCCN2C(=O)c3cccnc3Oc3ccc(Cl)cc32)cc1	-0.3%	-3.1%	nt	3.1%	?	6.4%
Cc1nn(Cc2c(F)c(F)c(F)c(F)c2F)c(C)c1NC(=O)c1ccc(COc2ccc(Cl)cc2Cl)o1	-2.7%	-8.9%	-4.3%	-0.2%	16.4µM*	21.4%
Cc1cc(=O)oc2cc(OCC(=O)NCc3ccncc3)ccc12	22.4µM*	2.9%	-9.0%	0.0%	-11.3%	0.4%
O=C(Nc1ccccc1N1CCOCC1)c1ccccc1NS(=O)(=O)c1ccc(F)c(F)c1	-3.6%	-18.4%	0.7%	-0.4%	20.6µM*	16.1%
SMILES	ClpP mod	A549 viability	p53 reactivator	Nrf2 ARE act	Nrf2 inh	miR-21 reporter
Cc1cc(=O)oc2cc(OCC(=O)NCc3cccnc3)ccc12	25.1µM*	nt	-1.7%	-0.7%	-45.4%	-3.4%
COc1ccc(Cl)cc1C(=O)O/N=C(\N)c1ccc(Cl)cc1	7.2%	3.5%	25.0%	7.94µM*	?	-7.3%
CC(=O)Nc1ccc(/C=C/c2nc(-c3ccccc3O)n(-c3ccccc3)n2)cc1	4.2%	-0.1%	nt	-0.2%	-3.9%	-10.1%
CCOc1cc(C#N)c(-n2nnc3c(sc4nc(C)cc(C)c43)c2=O)cc1OCC	0.2%	-1.8%	nt	-1.5%	-1.6%	-4.6%
CCOc1ccc(S(=O)(=O)N2CC(=O)Nc3ccccc32)cc1	31.6µM*	-17.3%	2.6%	-0.3%	-16.9%	20.1%
CCOC(=O)c1c(-c2ccc(F)cc2)csc1NC(=O)c1c(-c2ccccc2)noc1C	20µM*	3.0%	-3.9%	-0.5%	?	16.9%
COc1cc(NS(=O)(=O)c2cc3[nH]c(=O)c(=O)[nH]c3cc2C)cc(OC)c1OC	-1.1%	7.7%	14.2%	-0.5%	6.1%	1.5%
Cc1nc(NCCc2cnc[nH]2)c2oc3ccccc3c2n1	-3.7%	14.6%	-1.4%	0.2%	3.1%	-1.9%
CC(C)(C)OC(=O)N1CCCN(C(c2ccnc3ccccc23)c2nnnn2-c2ccc3c(c2)OCCO3)CC1 (stereo not given)	-3.2%	nt	nt	2.8%	nt	nt
Cc1ccc(NC(=O)c2cccc(NC(=O)N3CCSc4ncccc43)c2)cc1Cl	?	-3.3%	nt	0.8%	16.9%	14.4%
Cc1cc(C)nc(OC(C(=O)O)C(OCCc2ccccc2)(c2ccccc2)c2ccccc2)n1 (stereo not given)	-6.1%	-14.5%	nt	-0.5%	13µM*	16.1%
COc1ccc2[nH]c(=O)c(CN(CCCN(C)C)C(=O)Nc3ccccc3)cc2c1	?	-20.6%	?	-0.1%	-0.3%	-5.8%
Cc1c(C(C)C)c(=O)n(-c2ccc(S(=O)(=O)NCc3ccccc3)cc2)n1C	nt	-7.1%	1.8%	0.3%	7.31µM*	22.0%
O=C(Nc1ccc(Cl)cc1)C1CCC(CNS(=O)(=O)c2ccc(Br)s2)CC1 (stereo not given)	1.6%	0.7%	nt	0.4%	2.1%	6.3%
c1ccc2c(c1)[nH]c1c(N3CCCC3)ncnc12	-26.4%	-9.1%	-7.8%	4.6%	nt	17.3%
O=C(CCCCCN1C(=O)c2ccccc2C1=O)NCc1ccco1	17.8µM*	-9.9%	-2.5%	0.3%	14.6%	-0.6%
CCN1/C(=C\C=C(C(C)=O)C(C)=O)Sc2ccccc21	nt	-16.4%	-2.3%	11.5%	-1.6%	-34.8%
COc1ccc(CC(=O)NO)cc1OC	1.1%	nt	nt	nt	nt	nt
Cc1nc(-c2ccc(S(=O)(=O)Nc3ccc(C)c(C)c3)s2)cs1	nt	5.3%	nt	nt	-13.9%	nt
